Measurements taken from PubChem BioAssay AID687036 (The Scripps Research Institute Molecular Screening Center, 2013).
The campaign covered roughly 3,300 compounds. About 1,400 (42%) were called active.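 Rule for the calls: active = mean inhibition across replicates above the hit cutoff derived for the earlier primary screen (cut at about 22% in these data); inactive = the rest.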 So high a share suggests a set chosen from earlier hits. The list is a sample of the results.

These compounds were tested against Protein arginine N-methyltransferase 1 (Homo sapiens) (UniProt Q99873) (assay: human PRMT1 activity-probe blockers, retest – biochemical, fluorescence polarization, triplicate, confirmation (AID 687036)). Conditions: recombinant His-PRMT1, activity-based probe fluorescence polarization; at 2.79 µM; stronger effect = higher value.
Protein arginine N-methyltransferase 1 (Homo sapiens), sequence (Q99873 whole entry, looked up): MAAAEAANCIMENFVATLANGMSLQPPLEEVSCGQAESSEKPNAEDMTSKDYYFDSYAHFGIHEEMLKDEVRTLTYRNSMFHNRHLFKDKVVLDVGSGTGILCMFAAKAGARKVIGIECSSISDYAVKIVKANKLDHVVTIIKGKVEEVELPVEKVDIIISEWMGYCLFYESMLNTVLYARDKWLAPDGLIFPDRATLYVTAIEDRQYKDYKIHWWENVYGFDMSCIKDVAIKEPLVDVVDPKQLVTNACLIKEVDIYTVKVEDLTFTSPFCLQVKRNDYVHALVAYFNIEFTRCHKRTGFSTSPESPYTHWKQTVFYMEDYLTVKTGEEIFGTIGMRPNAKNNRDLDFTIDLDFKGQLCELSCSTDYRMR
In the case of `Cc1cccc(NC(=O)CSC(N)=O)c1C`, the inhibition is reported as 96.6% (active). With `O=C(O)CCn1c(O)c(C=C2N=c3ccccc3=N2)sc1=S` the inhibition was -5.43% (inactive). For `O=C(O)c1ccc(/C=C2\SC(=S)N(NC(=O)c3ccc(Br)cc3)C2=O)cc1`, the inhibition was 2.94% (inactive). `CCN1/C(=C/C(=S)Nc2ccccc2)Sc2ccccc21` was tested, and the inhibition was 24.8% (active). With `COc1ccc(NC(=O)CN(C)C(=O)c2cc(-c3ccc(C)o3)nc3ccccc23)cc1` the inhibition was 13.6% (inactive). `CC(=O)N1C(=O)/C(=C2\SC(=S)N(NC(=O)c3ccc(O)cc3)C2=O)c2ccccc21` was tested, and the inhibition was 1.92% (inactive). For `O=C(Nc1nc(-c2ccco2)c(-c2ccco2)s1)c1ccco1`, the inhibition was 30.4% (active). With `Cc1cc2nc3c(=O)[nH]c(=O)nc-3n(C[C@H](O)[C@H](O)[C@H](O)CO)c2cc1C` the inhibition was 146% (active). `CCc1n[nH]c(=S)n1/N=C/c1c[nH]c2ccc(Br)cc12` was tested, and the inhibition was 18% (inactive). `N#Cc1c(N2CCCCC2)nc(N)c2c(N)nc(SCC(=O)O)cc12` was tested, and the inhibition was 56.5% (active). In the case of `Clc1ccccc1CSc1nnc(-c2ccco2)c(-c2ccco2)n1`, the inhibition is reported as 65.4% (active). For `COc1ccc(Nc2nc(-c3cccnc3)nc3ccccc23)cn1`, the inhibition was 11.2% (inactive). In the case of `Cc1ccc(-n2nc(-c3ccco3)cc2C(=O)NCc2cccnc2)cc1`, the inhibition is reported as 19.5% (inactive). With `CC(=O)N1CCN(C(=O)c2cc(-c3ccc(C)o3)nc3ccccc23)CC1` the inhibition was 13% (inactive). With `Cc1nnc(SCC2=C(C(=O)O)N3C(=O)C(NC(=O)Cn4nc(C)c(Cl)c4C)C3SC2)s1` (stereo unspecified) the inhibition was 6.51% (inactive). `N#CC1=C(N)Oc2c(sc3ccccc23)C1c1ccco1` (stereo unspecified) was tested, and the inhibition was 28.5% (active). With `Cc1ccc(Cc2cnc(N)s2)o1` the inhibition was -3.79% (inactive). `CC(C)(C)NC(=O)COc1ccc(CNc2ccc3[nH]c(=O)[nH]c3c2)cc1` was tested, and the inhibition was 4.62% (inactive). `C=CS(=O)c1sc(Cl)c(N2CCOCC2)c1[N+](=O)[O-]` (stereo unspecified) was tested, and the inhibition was 87.1% (active). With `O=C(Nc1cccc(F)c1)c1cc(-c2ccco2)nc2ccccc12` the inhibition was 3.51% (inactive). `O=C(CCN1CCc2ccccc2C(O)(c2ccccc2)C1)c1ccc2c(c1)OCCO2` (stereo unspecified) was tested, and the inhibition was 38% (active). In the case of `O=C(O)/C=C/C(=O)NNc1ccc([N+](=O)[O-])cc1`, the inhibition is reported as 12.7% (inactive). With `O=C(NC1=CC(=O)c2ccccc2C1=O)c1ccccc1` the inhibition was 42.6% (active). With `Cc1sc2nc(SCC(=O)c3ccc(O)c(O)c3)n(Cc3ccco3)c(=O)c2c1C` the inhibition was 2.72% (inactive). With `OCCN1CCN(C(=S)c2ccc(-c3ccccc3)cc2)CC1` the inhibition was 61.8% (active). With `COc1ccc(NC2=CC(=S)NC(C)(C)C2)cc1` the inhibition was -3.18% (inactive). `Cc1cc2nc(-c3ccco3)c(Cc3cccc(F)c3)n2c(C)c1Br` was tested, and the inhibition was 20.8% (inactive). With `Cc1cccc(C)c1NC(=O)C(Cl)C(=O)c1ccccc1` (stereo unspecified) the inhibition was 30% (active). `CN(C)c1ccc(C(CC(=O)O)C(=O)O)cc1` (stereo unspecified) was tested, and the inhibition was 5.11% (inactive). For `COc1ccc(-c2cc3c(c4c2ccn4C)C2CCC3C2)cn1` (stereo unspecified), the inhibition was -5.46% (inactive). For `COc1ccccc1C(=O)NN1C(=O)C2C3C=CC(O3)C2C1=O` (stereo unspecified), the inhibition was 8.23% (inactive). `OCCn1c(-c2ccccc2)csc1=Nc1ccccc1` was tested, and the inhibition was -0.19% (inactive). In the case of `S=c1[nH]nc2c3c4c(sc3ncn12)CCCC4`, the inhibition is reported as 17.1% (inactive). With `O=C(Nc1ccccc1)c1nnsc1S(=O)(=O)c1ccc(Cl)cc1` the inhibition was 79.7% (active). `Cc1ccc(/C=C/C(=O)Nc2ccc([N+](=O)[O-])c(NC(=O)/C=C/c3ccc(C)o3)c2)o1` was tested, and the inhibition was 60.6% (active). For `NS(=O)(=O)c1ccc(NC(=O)COC(=O)c2c3c(nc4ccccc24)/C(=C\c2ccc4c(c2)OCO4)CCC3)cc1`, the inhibition was 0.89% (inactive). In the case of `Cc1cc(C(=O)NN=C/C=C/c2ccco2)n[nH]1`, the inhibition is reported as 0.98% (inactive). In the case of `O=c1ccc2c(-c3ccccc3S(=O)(=O)O)c3ccc(O)c(O)c3oc-2c1O`, the inhibition is reported as 66.2% (active). `O=C(COC(=O)Cn1cnc2ccccc21)Nc1cccc2c1C(=O)c1ccccc1C2=O` was tested, and the inhibition was 4.11% (inactive). For `Cc1ccnc(-n2sc3ccccc3c2=O)n1`, the inhibition was 89.8% (active). For `O=C(CC1N=C2c3ccccc3N=C(SCc3ccccc3Cl)N2C1=O)NCc1ccco1` (stereo unspecified), the inhibition was 5.28% (inactive). `CCOC(=O)Cc1csc(NC(=O)CSc2nc(C)cc(=O)[nH]2)n1` was tested, and the inhibition was 61.6% (active). In the case of `S=c1[nH]nc(-c2ccco2)n1/N=C/c1ccc(Br)s1`, the inhibition is reported as 13.1% (inactive). `Cc1cccc(NC(=O)c2nc(S(=O)(=O)Cc3ccccc3)ncc2Cl)c1` was tested, and the inhibition was 16.1% (inactive). In the case of `O=c1/c(=C/c2ccc(CNS(=O)(=O)c3ccccc3)o2)sc2n1CCN=2`, the inhibition is reported as -3.63% (inactive). `COC(=O)C[n+]1cccc2ccccc21` was tested, and the inhibition was 32.6% (active). `COc1cc(C(=S)NCc2ccccc2)cc(Br)c1O` was tested, and the inhibition was 19.8% (inactive). In the case of `CCN(CC)CCCC(C)n1c2nc(=O)[nH]c(=O)c-2nc2cc(Cl)ccc21` (stereo unspecified), the inhibition is reported as 153% (active). In the case of `CC1=C(C)CC2C(=O)N(c3cccc4ccccc34)C(=O)C2C1` (stereo unspecified), the inhibition is reported as 54.1% (active). In the case of `Cc1ccc(-c2nn(-c3ccccc3)cc2/C=C2\SC(=S)N(CCCCCC(=O)O)C2=O)o1`, the inhibition is reported as 18.1% (inactive). For `Cc1ccccc1CN1C[C@@H]2C[C@@H](c3cn(C)nc3-c3ccccc3)N3CCC[C@@]23C1=O`, the inhibition was 5.9% (inactive). `Cc1cc(C)c(/C=C2\C(=O)Nc3ccccc32)[nH]1` was tested, and the inhibition was 77.3% (active). For `COc1ccccc1-n1c(SCC(=O)Nc2ccc(Cl)cc2)nc(O)c(Cc2ccccc2)c1=O`, the inhibition was 18.7% (inactive). With `COc1ccc(C(=O)COC(=O)COc2ccc(C)c(C)c2)cc1` the inhibition was 3.72% (inactive). In the case of `CC(=NNC(=S)N1CCCCCC1)c1ccccn1`, the inhibition is reported as 5.21% (inactive). In the case of `CCOC(=O)c1ccc(N2C(=O)CC(N3CCC(C(=O)OCC)CC3)C2=O)cc1` (stereo unspecified), the inhibition is reported as 1.87% (inactive). `O=S(=O)(O)c1cc2onnc2c2ccccc12` was tested, and the inhibition was 53.5% (active). For `CCC(c1nnnn1Cc1ccco1)N(CCc1ccccc1)Cc1cc2ccc(OC)cc2[nH]c1=O` (stereo unspecified), the inhibition was 5.74% (inactive). `Cc1ccc(NC(=O)c2cc(-c3ccc(C)o3)nc3ccccc23)nc1` was tested, and the inhibition was 10.3% (inactive). With `COc1ccc(N2C(=O)/C(=C\c3ccco3)N=C2SCC(N)=O)cc1Cl` the inhibition was 5.26% (inactive). In the case of `c1ccc(Cc2c(-c3ccco3)nc3c4ccccc4ccn23)cc1`, the inhibition is reported as 9.04% (inactive). With `Cc1ccc(OS(=O)(=O)c2ccc(-c3csc(C)n3)s2)c(C)c1` the inhibition was 8.35% (inactive). In the case of `COc1cc(C2CC(=O)N3CN(Cc4ccccc4)CSC3=C2C#N)ccc1OCc1ccccc1` (stereo unspecified), the inhibition is reported as 12.4% (inactive). `Cc1sc(NC(=O)c2ccc3ncsc3c2)c(C(N)=O)c1C` was tested, and the inhibition was 3.89% (inactive). In the case of `COc1ccccc1-n1c(-c2cc(-c3ccco3)[nH]n2)n[nH]c1=S`, the inhibition is reported as 2.25% (inactive). With `CSc1c(SCc2ccccc2)cnn(Cc2ccccc2)c1=O` the inhibition was 18.4% (inactive). For `Cc1ccc(-c2ccc(/C=C(\C#N)C(N)=S)o2)c([N+](=O)[O-])c1`, the inhibition was 3.06% (inactive). In the case of `CSc1nc(C)cc(SC(C(C)=O)C(=O)Nc2ccccc2)n1` (stereo unspecified), the inhibition is reported as 22.5% (active). For `Cn1sc(=O)c2cc(S(=O)(=O)NC3CC3)ccc21`, the inhibition was 32% (active). `NC(=O)c1c(Nc2nc3c(F)cccc3s2)sc2c1CCCC2` was tested, and the inhibition was -3.26% (inactive). `COC(=O)c1ccc(NCc2cc(O)ccc2O)cc1` was tested, and the inhibition was 22.6% (active). For `CC(=O)N1CC(C)c2scc(C)[n+]2-c2ccccc21` (stereo unspecified), the inhibition was 50.9% (active). With `Cc1cc(NC(=O)C(C)SCC(=O)Nc2cccc(S(=O)(=O)N3CCCCCC3)c2)no1` (stereo unspecified) the inhibition was -0.11% (inactive). In the case of `Cc1cc(C)c(S(=O)(=O)NN=C2c3ccccc3[C@H]3Cc4csc[n+]4[C@@H]23)c(C)c1`, the inhibition is reported as 13.2% (inactive). With `CC1CCN(C(=S)c2ccc(-c3ccc(Cl)cc3Cl)o2)CC1` the inhibition was 4.49% (inactive). For `c1ccc(C(=NNc2nc3ccccc3s2)c2ccccn2)cc1`, the inhibition was 22.1% (active). `CC(=O)Nc1cc(-c2ccccc2N(C)C)cn2c(-c3ccc(F)c(Cl)c3)cnc12` was tested, and the inhibition was 1.55% (inactive). In the case of `O=C(Oc1ccccc1C(=S)N1CCCCC1)c1cc([N+](=O)[O-])cc([N+](=O)[O-])c1`, the inhibition is reported as 25.5% (active). In the case of `COC(=O)/C=C\C(=O)Nc1cccc([N+](=O)[O-])c1`, the inhibition is reported as 87.6% (active). In the case of `N#Cc1ccccc1S(=O)(=O)N1CCN(Cc2c(O)ccc3ccccc23)CC1`, the inhibition is reported as 33.1% (active). `COc1ccc(N2C(=O)CC(N3CCC(C(N)=O)CC3)C2=O)cc1` (stereo unspecified) was tested, and the inhibition was 9.59% (inactive). `Cc1ccc(NC(=O)Cn2sc3ccccc3c2=O)cc1` was tested, and the inhibition was 82.3% (active). `Brc1ccccc1C1Nc2cccc3cccc(c23)N1` was tested, and the inhibition was 29.4% (active). `Clc1cccc(-c2nc3nc4ccccc4nc3n2Cc2ccco2)c1` was tested, and the inhibition was 19.7% (inactive). In the case of `O=C1CC(Sc2ncn[nH]2)C(=O)N1c1ccccc1` (stereo unspecified), the inhibition is reported as 68.5% (active). In the case of `CCOc1cccc(/C=N/N2C(=O)CSC2=S)c1O`, the inhibition is reported as 83.2% (active). `CC(=O)NC1=NC(=O)CS1` was tested, and the inhibition was 15.3% (inactive). In the case of `CCOC(=O)c1cc2n(c1N)-c1ccccc1C2=O`, the inhibition is reported as 116% (active). For `CCCCOC(=O)CNc1nnc(SCC(=O)OCC)[nH]c1=O`, the inhibition was 72.3% (active). With `Fc1ccc(COc2cccc(-c3n[nH]c(=S)o3)c2)cc1` the inhibition was 14.3% (inactive). For `COCCNC(=S)Nc1cc(S(=O)(=O)N2CCOCC2)ccc1N1CCCCC1`, the inhibition was 4.34% (inactive). `Nc1c(C(=O)c2cccs2)sc2nsc(SCCN3CCCCC3)c12` was tested, and the inhibition was -5.21% (inactive). For `COc1cc(C(=S)NC2CCCCC2)ccc1O`, the inhibition was 5.36% (inactive). In the case of `Cc1nc2sc(C(c3ccco3)N3CCOCC3)c(O)n2n1` (stereo unspecified), the inhibition is reported as 7.49% (inactive). `COc1ccc(N=C2C=CC(=O)O2)cc1` was tested, and the inhibition was 83.2% (active). For `N#CC1(Nc2ccc3c4c(cccc24)CC3)CCCCC1`, the inhibition was 10.2% (inactive).
